Compound activity deposited in PubChem BioAssay by National Center for Advancing Translational Sciences (NCATS).
GLP1R ag – qHTS of GLP-1 Receptor Agonists; Potency, µM (top dose mostly 45.6 µM), inactives show at the highest dose activation, usual class: activators; Glucagon-like peptide 1 receptor (Homo sapiens), P43220; 0.007% of 380,000 active; HEK293 GLP-1R CRE-luciferase, luminescence, 4-6 h; cells express a hypersensitive GLP-1R form; note: % of control where 0% means no effect
Target sequence (P43220 whole entry, looked up): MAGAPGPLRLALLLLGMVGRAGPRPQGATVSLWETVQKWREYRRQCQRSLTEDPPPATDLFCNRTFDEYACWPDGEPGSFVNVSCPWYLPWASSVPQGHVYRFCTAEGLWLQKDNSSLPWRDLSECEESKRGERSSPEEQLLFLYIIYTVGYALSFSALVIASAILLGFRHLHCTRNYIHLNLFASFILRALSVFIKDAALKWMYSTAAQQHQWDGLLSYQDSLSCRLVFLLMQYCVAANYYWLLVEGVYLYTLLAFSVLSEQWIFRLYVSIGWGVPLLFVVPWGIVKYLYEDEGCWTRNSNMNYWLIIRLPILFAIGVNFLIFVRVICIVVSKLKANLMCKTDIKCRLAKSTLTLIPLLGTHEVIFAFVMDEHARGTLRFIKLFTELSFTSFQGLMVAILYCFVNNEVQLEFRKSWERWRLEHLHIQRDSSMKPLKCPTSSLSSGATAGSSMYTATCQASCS
Pin1 inh – qHTS Assay to Find Inhibitors of Pin1. Peptidyl-prolyl cis-trans isomerase NIMA-interacting 1 (Homo sapiens), Q13526. Pin1 FP peptide displacement, HiFluor488, 10 min. Potency, µM (top dose mostly 115 µM), without a hit: at the top dose activity, negative = inhibition, hits mostly inhibitors. 0.009% of 390,000 active; active = well fitted inhibition curve with a large enough effect in the polarisation, with a control signal flat, not every such curve was filed as active; inconclusive = small, poorly fitted or top-dose-only effect, or effect the other way, or a change in a side signal; inactive = no such curve, though single readings can be large or run the other way; the % refers to the polarisation; note: % is set by controls: 0 for no effect and ±100 for the full control effect
GLP-1R inv ag – qHTS of GLP-1 Receptor Inverse Agonists (Inhibition Mode) | Glucagon-like peptide 1 receptor (Homo sapiens), P43220 | HEK293 GLP-1R CRE-luciferase, luminescence, 24 h; GLP-1R form is constitutively active | Potency, µM (doses to about 38.3 µM), for inactives: top-dose activity change, negative = inhibition, usual class: inhibitors | 1.6% of 410,000 active; note: % is set by controls: 0 for no effect and ±100 for the full control effect; nearly all actives have a fitted effect of over 55% in size
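Stable HEK293 clone (constitutively active GLP-1R + cAMP-response luciferase); 200 cells/uL plated, 12 h pre-culture, compound 24 hr, 37 deg C/5% CO2; detection reagent 12 min RT; luminescence.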
PGK inhibitor – qHTS Assay to Find Inhibitors of Phosphoglycerate Kinase. Phosphoglycerate kinase, glycosomal (Trypanosoma brucei brucei), P07378. PGK/GAPDH coupled, Kinase-Glo luminescence, 60 min. Potency, µM (titrated, usually from 57.5 µM), for inactives: at the top dose activity change, negative = inhibition, most hits filed as inhibitors. 0.043% of 380,000 active. AID 602233, 2012; note: % is set by controls: 0 for no effect and ±100 for the full control effect; nearly all actives have a fitted effect of over 60% in size
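Recombinant glycosomal PGK reaction used 1,3-bisphosphoglycerate generated in-well by GAPDH (100nM final) in 100mM TEA pH 7.6, 5mM MgCl2, 0.01% Tween-20. After 60 minutes at room temperature, ATP was read by Kinase-Glo Plus luminescence end-point.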
HEK293 tox – qHTS of GLP-1 Receptor Inverse Agonists: Cytotox Screen. HEK293 cAMP-luciferase reporter cells, luminescence, 24 h. Potency, µM (top dose mostly 38.3 µM), for inactives: at the top dose activity change, negative = inhibition, usual class: inhibitors. 0.13% of 410,000 active. AID 624418, 2012;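 note: loss of luciferase light is scored as toxicity; % is set by controls: 0 for no effect and ±100 for the full control effect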
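A 23 nL compound transfer followed 12 hours of cell culture at 37 deg C; exposure then lasted 24 hr. Luciferase assay detection reagent was dispensed and plates read for luminescence after a 12 min room-temperature wait.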
Tb PFK inh-1 – qHTS Assay to Find Inhibitors of T. brucei phosphofructokinase | ATP-dependent 6-phosphofructokinase (Trypanosoma brucei brucei), O15648 | T. brucei PFK, ADP-Glo luminescence | Potency, µM (top dose mostly 57.5 µM), without a hit: top-dose activity, negative = inhibition, most hits filed as inhibitors | 0.17% of 330,000 active;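 note: 0% = uninhibited 1x PFK enzyme wells and -100% = no-enzyme wells; nearly all actives have a fitted effect of over 60% in size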
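Activity is normalized to no-enzyme wells (full inhibition) and 1.25 nM enzyme wells (no inhibition). Reaction: 0.5 mM F6P, 0.1 mM ATP, 45 min RT, ADP-Glo luminescence; concentration-response curves fitted and classed by quality.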
Tb PFK KinaseGlo – Tb PFK orthogonal confirmatory assay using ATP depletion (Kinase-Glo Plus) as an alternative measure of Tb PFK activity: Hit Validation. shares compounds with Tb PFK inh-1. Tb PFK enzyme, ATP depletion, Kinase-Glo Plus luminescence. Potency, µM (series often up to 57.5 µM), for inactives: top-dose inhibition. 47% of 1,100 active. AID 504636, 2011; calls by dose curve; note: nearly all actives have a fitted effect of over 60% in size
Tb PFK inh-2 – Inhibitors of T. brucei phosphofructokinase: Hit Validation. shares compounds with Tb PFK inh-1. purified T. brucei PFK, ADP-Glo luminescence, 45 min. Potency, µM (titrated, usually from 57.5 µM), inactives show top-dose activity change, negative = inhibition, most hits filed as inhibitors. 41% of 1,100 active;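 note: plate controls were full PFK enzyme control for no effect and no enzyme control for full effect; nearly all actives have a fitted effect of over 60% in size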
Active calls of the source: *; i = inactive; ? = inconclusive; . = not tested or not shown; [ ] = remark or other dose. Compounds with a hit are over-represented: about 1.8% of the library has one in this group of screens. Unless noted, calls come from the whole dose curve; as a rule, active = well fitted curve in the direction sought with a large enough effect; inconclusive = small, poorly fitted or top-dose-only effect, or another doubt; inactive = no such curve, though single readings can be large; an effect the other way counts as inactive or inconclusive. Potency is the fitted concentration of half-maximal effect.

SMILES	GLP1R ag	Pin1 inh	GLP-1R inv ag	PGK inhibitor	HEK293 tox	Tb PFK inh-1	Tb PFK KinaseGlo	Tb PFK inh-2
ClC1=C(Cl)[C@]2(Cl)[C@@H]3[C@@H]4C[C@@H]([C@H]5O[C@@H]45)[C@@H]3[C@@]1(Cl)C2(Cl)Cl	13.4%[96 µM]	.	.	.	.	.	.	.
N#Cc1c([N+](=O)[O-])cc([N+](=O)[O-])cc1S(=O)(=O)Cc1ccccc1	-37.2%	-2.8%	?	1.9%	?	-18.6%	.	.
COc1ccccc1NS(=O)(=O)c1cccc(-n2c(O)c(C=Nc3ccccc3C(=O)O)c3ccccc3c2=O)c1	-1.2%	.	14.6%	-8.9%	?	?	-29.2%	?
O=C(Nc1ccc2nc(SCC(=O)N3CCCc4ccccc43)sc2c1)c1cccc(F)c1	.	52.8%	?	i	-14.6%	.	.	.
Cc1ccc(NC(=O)c2ccc(Cl)c(N3C(=O)C=CC3=O)c2)cc1	-30.2%	27.4%	?	-3.7%	?	?	12µM*	?
Clc1ccc(CNc2cnccn2)cc1Cl	14.3%	-0.9%	?	0.0%	-6.8%	6.75µM*	5.36µM*	9.53µM*
COc1cccc(OCCc2c(C)n[nH]c2C)c1	26.9%	8.9%	-4.5%	-2.1%	-0.8%	26.9µM*	?	?
O=C(CN1C(=O)c2ccccc2S1(=O)=O)NCCSCc1c(F)cccc1Cl	11.7%	1.8%	8.9%	-8.6%	?	11.6%	.	.
CN1CCc2ccccc2Cc2[nH]c3ccccc3c2CC1	10.2%	-2.4%	-6.3%	-1.8%	0.1%	12µM*	15.1µM*	13.5µM*
CC(O)CN1CCN(CC(=O)[O-])CCN(CC(=O)[O-])CCN(CC(=O)[O-])CC1.[Gd+3] (stereo not drawn)	0.8%	.	.	.	.	.	.	.
O=C(Cn1c(=O)oc2cc(S(=O)(=O)N3CCCCCC3)ccc21)NCc1ccccc1Cl	.	13.2%	?	0.4%	-11.5%	.	.	.
Cc1n[nH]c(C)c1CCN	-12.3%	-2.9%	5.8%	-2.2%	3.2%	4.2%	.	.
CCN1CCN(C(=S)c2ccc(Cl)cc2)CC1	-6.5%	3.3%	-33.4%	1.6%	-6.3%	10.7µM*	7.57µM*	23.9µM*
O=[N+]([O-])c1ccc(Sc2n[nH]c(-c3ccc(Cl)cc3Cl)n2)nc1	-8.1%	1.4%	0.3%	0.1%	?	0.9%	.	.
O=C(CSC1=NS(=O)(=O)c2cc(Cl)ccc2N1)Nc1cccc(F)c1	-1.2%	-15.8%	-12.3%	-0.9%	13.2%	?	23.9µM*	?
CCc1nn2c(=O)c(C)c(N3CCNCC3)nc2s1	.	0.7%	.	.	.	.	.	.
COCc1cc(/C=N\NC(=O)Cc2ccc(Cl)cc2)ccc1OC	5.6%	-4.3%	21.5%	i	9.1%	21.3µM*	?	?
